AC50 and outcome data for four molecules are collected here from PubChem BioAssay (EPA / NIEHS).

Holding throughout (details): mRNA level, 48 h; actives raise or lower the signal
Read-out in assay [1]: Interleukin 6 (IL6), IL6 (gene 3569)
Put plainly: LTEA_HepaRG_IL6: Life Technologies and Expression Analysis (LTEA) Assay for Interleukin 6 (IL6) using HepaRG (AID 2283509). The method in brief:
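Changes in IL6 mRNA, up or down relative to 0.5% DMSO controls, were derived from concentration-response curves in human HepaRG cells treated for 48 h at up to 100 uM, with ACTB, GAPDH and POLR2A as normalizers.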

Read-out in assay [2]: Interleukin 6 Receptor (IL6R), IL6R (gene 3570)
Description: LTEA_HepaRG_IL6R: Life Technologies and Expression Analysis (LTEA) Assay for Interleukin 6 Receptor (IL6R) using HepaRG (AID 2283510).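 For AC50: differentiated human HepaRG liver cells in serum-free induction medium; TaqMan qRT-PCR signal normalized to ACTB GAPDH and POLR2A housekeeping genes.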 The method in brief:
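In this HepaRG screen, test chemicals act on cells for 48 h at up to 100 uM (eight half-log points, duplicate wells). IL6R expression is quantified by qRT-PCR after normalization to ACTB, GAPDH and POLR2A, with DMSO as baseline.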

Read-out in assay [3]: Potassium channel subfamily K member 1 (KCNK1), KCNK1 (gene 3775)
Put plainly: LTEA_HepaRG_KCNK1: Life Technologies and Expression Analysis (LTEA) Assay for Potassium channel subfamily K member 1 (KCNK1) using HepaRG (AID 2283511). The procedure, abridged: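 Human HepaRG cultures receive test chemicals for 48 h in 0.5% DMSO, top concentration 100 uM with half-log dilutions. Induction or suppression of KCNK1 mRNA relative to DMSO is derived by bidirectional fitting of qRT-PCR data.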

Read-out in assay [4]: Keratin 19 (KRT19), KRT19 (gene 3880)
Put plainly: LTEA_HepaRG_KRT19: Life Technologies and Expression Analysis (LTEA) Assay for Keratin 19 (KRT19) using HepaRG (AID 2283512). The procedure, abridged: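 KRT19 transcript measured by TaqMan qRT-PCR, referenced to three housekeeping genes, after HepaRG cells received test chemicals for 48 h. Eight half-log concentrations, top 100 uM, 0.5% DMSO vehicle; increases and decreases both fitted.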

Read-out in assay [5]: JUN Transcription Factor, JUN (gene 3725)
Put plainly: LTEA_HepaRG_JUN: Life Technologies and Expression Analysis (LTEA) Assay for JUN Transcription Factor using HepaRG (AID 2283513). The method in brief:
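Gene-expression endpoint: JUN mRNA (qRT-PCR, normalized to three reference genes) in HepaRG cultures treated 48 h with chemicals, duplicate wells, 100 uM maximum with half-log dilutions; bidirectional fitting relative to 0.5% DMSO.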

Read-out in assay [6]: MicroRNA 122 (MIR122), gene 406906
Put plainly: LTEA_HepaRG_MIR122: Life Technologies and Expression Analysis (LTEA) Assay for MicroRNA 122 (MIR122) using HepaRG (AID 2283516). Note: the transcript read is the microRNA miR-122. The procedure, abridged:
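Changes in transcript abundance, up or down relative to 0.5% DMSO vehicle, were scored after 48 h chemical treatment of HepaRG cells (maximum 100 uM). Quantification used TaqMan qRT-PCR normalized to housekeeping genes.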

Read-out in assay [7]: matrix metalloproteinase-10 (MMP10), MMP10 (gene 4319)
Put plainly: LTEA_HepaRG_MMP10: Life Technologies and Expression Analysis (LTEA) Assay for matrix metalloproteinase-10 (MMP10) using HepaRG (AID 2283517). The procedure, abridged:
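In differentiated HepaRG cultures kept in 0.5% DMSO, test chemicals act for 48 h over an eight-point range with a top dose of 100 uM. Expression is then quantified by TaqMan RT-PCR against ACTB, GAPDH and POLR2A.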

Read-out in the next assay: MYC, MYC (gene 4609)
Put plainly: LTEA_HepaRG_MYC: Life Technologies and Expression Analysis (LTEA) Assay for MYC using HepaRG (AID 2283518). The procedure, abridged:
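MYC transcript changes, up or down relative to 0.5% DMSO, from TaqMan qRT-PCR normalized to three housekeeping genes. Human HepaRG cultures received chemicals for 48 h at eight half-log concentrations up to 100 uM, in duplicate.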

Read-out in assay [8]: matrix metalloproteinase-3 (MMP3), MMP3 (gene 4314)
Description: LTEA_HepaRG_MMP3: Life Technologies and Expression Analysis (LTEA) Assay for matrix metalloproteinase-3 (MMP3) using HepaRG (AID 2283519). The method in brief:
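Human liver HepaRG cultures received chemicals (top concentration 100 uM, 0.5% DMSO) for 48 h in duplicate. MMP3 mRNA induction or loss was then assessed via TaqMan qRT-PCR with housekeeping-gene normalisation.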

Read-out in assay [9]: Paternally Expressed 10 (PEG10), PEG10 (gene 23089)
Description: LTEA_HepaRG_PEG10: Life Technologies and Expression Analysis (LTEA) Assay for Paternally Expressed 10 (PEG10) using HepaRG (AID 2283520).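 For AC50: PEG10 transcript by qRT-PCR normalised to ACTB GAPDH and POLR2A.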 The method in brief: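 After 48 h exposure of differentiated HepaRG cells (0.5% DMSO vehicle, eight concentrations up to 100 uM, duplicates), PEG10 mRNA was measured by TaqMan qRT-PCR. Values were normalised to endogenous control genes and analysed bidirectionally against vehicle.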

Read-out in assay [10]: Protein phosphatase 2A (PPP2R4), PTPA (gene 5524)
Description: LTEA_HepaRG_PPP2R4: Life Technologies and Expression Analysis (LTEA) Assay for Protein phosphatase 2A (PPP2R4) using HepaRG (AID 2283522). The method in brief: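 Using HepaRG cultures maintained in 0.5% DMSO, chemicals are tested 48 h at up to 100 uM in duplicate. Induction or suppression of PPP2R4 mRNA, measured by qRT-PCR, is fitted bidirectionally against the vehicle baseline.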

Read-out in assay [11]: Phosphatase and tensin (PTEN), PTEN (gene 5728)
Description: LTEA_HepaRG_PTEN: Life Technologies and Expression Analysis (LTEA) Assay for Phosphatase and tensin (PTEN) using HepaRG (AID 2283523). The procedure, abridged:
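Expression of PTEN is quantified in the human liver line HepaRG following two days of dosing (top concentration 100 uM, half-log dilutions, 0.5% DMSO). Values derive from bidirectional curve fitting relative to DMSO controls.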

Read-out in assay [12]: solute carrier (SLC22A1), SLC22A1 (gene 6580)
Put plainly: LTEA_HepaRG_SLC22A1: Life Technologies and Expression Analysis (LTEA) Assay for solute carrier (SLC22A1) using HepaRG (AID 2283524).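 For AC50: differentiated human HepaRG liver cells in serum-free induction medium; TaqMan qRT-PCR normalized to ACTB GAPDH and POLR2A housekeeping genes.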 The procedure, abridged:
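Transcript induction or suppression of SLC22A1 in human HepaRG cultures is scored after 48 h chemical treatment, with DMSO (0.5%) as baseline for bidirectional fitting. Concentrations span eight half-log points topping at 100 uM.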

Read-out in assay [13]: Pyruvate Dehydrogenase Kinase 4 (PDK4), PDK4 (gene 5166)
Description: LTEA_HepaRG_PDK4: Life Technologies and Expression Analysis (LTEA) Assay for Pyruvate Dehydrogenase Kinase 4 (PDK4) using HepaRG (AID 2283525). The procedure, abridged:
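Eight-point, half-log concentration series (max 100 uM, 0.5% DMSO) applied to differentiated HepaRG cells for 48 h in duplicate. Endpoint: PDK4 mRNA induction or repression by qRT-PCR against DMSO baseline.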

Read-out in assay [14]: NAD(P)H dehydrogenase [quinone] 1 (NQO1), NQO1 (gene 1728)
Put plainly: LTEA_HepaRG_NQO1: Life Technologies and Expression Analysis (LTEA) Assay for NAD(P)H dehydrogenase [quinone] 1 (NQO1) using HepaRG (AID 2283526). The method in brief: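 In this assay, gene expression is read by qRT-PCR after 48 h exposure of HepaRG cells to eight concentrations (max 100 uM, half-log) in 0.5% DMSO. Each chemical runs in duplicate, and activity is scored relative to vehicle.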

Read-out in assay [15]: Nuclear factor erythroid 2-related factor 2 (Homo sapiens) (UniProt Q16236)
Put plainly: LTEA_HepaRG_NFE2L2: Life Technologies and Expression Analysis (LTEA) Assay for Nuclear factor erythroid 2-related factor 2 (NFE2L2) Transcription Factor using HepaRG (AID 2283527).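 For outcome: TaqMan qRT-PCR transcript level normalised to ACTB GAPDH and POLR2A housekeeping genes.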 The method in brief: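 Human liver HepaRG line treated in duplicate for 48 h with an eight-point series topping at 100 uM. Gene expression of NFE2L2 by qRT-PCR, bidirectionally fitted against the vehicle control.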

Read-out in assay [16]: Insulin-like growth factor-binding protein 1 (IGFBP1), IGFBP1 (gene 3484)
Description: LTEA_HepaRG_IGFBP1: Life Technologies and Expression Analysis (LTEA) Assay for Insulin-like growth factor-binding protein 1 (IGFBP1) using HepaRG (AID 2283508). The method in brief:
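Read-out is qRT-PCR transcript level normalized to three housekeeping genes, fitted in both directions against 0.5% DMSO. Differentiated HepaRG cells received eight half-log concentrations (top 100 uM) in duplicate for 48 h in serum-free induction medium.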

Read-out in assay [17]: Lipoprotein lipase (LPL), LPL (gene 4023)
Description: LTEA_HepaRG_LPL: Life Technologies and Expression Analysis (LTEA) Assay for Lipoprotein lipase (LPL) using HepaRG (AID 2283515). The method in brief:
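Concentration-response testing used half-log steps from 100 uM in 0.5% DMSO on human HepaRG cells, 48 h, duplicate wells. Phenobarbital 1 mM served as induction control; LPL mRNA was normalized to ACTB, GAPDH, POLR2A.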

Calls of active or inactive are those of the source. Rule for the calls: active = hit-call score of the fitted dose curve at least 0.9, where 1 is the maximum; inactive = score below 0.9.

Chain of Nuclear factor erythroid 2-related factor 2 (Homo sapiens) (Q16236 whole entry, looked up): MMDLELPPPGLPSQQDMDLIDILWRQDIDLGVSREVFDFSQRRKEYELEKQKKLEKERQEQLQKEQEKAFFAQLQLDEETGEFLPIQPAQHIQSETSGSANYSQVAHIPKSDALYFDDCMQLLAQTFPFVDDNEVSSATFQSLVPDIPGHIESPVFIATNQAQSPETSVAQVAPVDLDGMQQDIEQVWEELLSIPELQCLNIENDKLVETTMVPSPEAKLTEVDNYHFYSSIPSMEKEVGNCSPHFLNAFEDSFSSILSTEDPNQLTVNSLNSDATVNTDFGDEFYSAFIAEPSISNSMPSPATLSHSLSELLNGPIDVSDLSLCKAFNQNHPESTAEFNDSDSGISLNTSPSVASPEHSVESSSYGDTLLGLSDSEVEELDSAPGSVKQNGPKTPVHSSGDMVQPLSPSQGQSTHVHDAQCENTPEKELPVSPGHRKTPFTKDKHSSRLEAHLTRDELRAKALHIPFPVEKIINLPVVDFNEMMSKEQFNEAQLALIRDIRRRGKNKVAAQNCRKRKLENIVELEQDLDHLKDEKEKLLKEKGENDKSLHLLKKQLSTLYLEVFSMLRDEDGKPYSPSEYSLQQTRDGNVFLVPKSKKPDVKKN

What is called AC50 is the midpoint of the concentration-response curve, whichever way the signal moves. On to `CCCOCC(=Nc1ccc(Cl)cc1C(F)(F)F)n1ccnc1`, for which the AC50 was 85.7 µM (active) in assay [1]; 66.4 µM (active) in assay [2]; 12 µM (active) in assay [4]; 73.1 µM (active) in assay [5]; 17.1 µM (active) in assay [6]; 78.7 µM (active) in assay [7]. Also, the AC50 with MYC, MYC (gene 4609) was 50 µM (active); in assay [8] it was 84.3 µM (active); in assay [9] it was 28.3 µM (active); in [10], 80.7 µM (active); in assay [11], 81.8 µM (active); in assay [12], 21.4 µM (active). For the same molecule, the half-maximal activity concentration (AC50) in assay [13] was 11.5 µM (active). The molecule was called inactive in assay [3], in assay [14] and in assay [15].
For `CCC(=O)Nc1ccc(Cl)c(Cl)c1`, the AC50 in assay [16] was 50 µM (active); in assay [4], 41.4 µM (active); with MYC, MYC (gene 4609), 50 µM (active); in assay [9], 65 µM (active); in assay [12] it was 50 µM (active); in assay [15], 32.2 µM (active). Also, the call in assay [1], in assay [2], in assay [3], in assay [5], in assay [6] and in [7] was inactive. Besides, the molecule was classed as inactive in assay [8], in assay [10], in assay [11], in assay [13] and in [14].
As for `CC(=NC#N)N(C)Cc1ccc(Cl)nc1`, the call in assay [16], in assay [1], in assay [2], in assay [3], in assay [4] and in assay [5] was inactive. The outcome in assay [6] was “inactive”; in assay [7] it was “inactive”; in the assay with MYC, MYC (gene 4609), “inactive”; in [8], “inactive”; in assay [9] it was “inactive”; in assay [10] it was “inactive”. The call in assay [11], in [12], in assay [13], in assay [14] and in [15] was inactive.
As to `C#CC(C)(C)NC(=O)c1cc(Cl)cc(Cl)c1`, the molecule was called inactive in assay [16], in [1], in [3], in assay [5], in assay [17] and in assay [6]. In addition, the outcome in the assay with MYC, MYC (gene 4609) is “inactive”; in [8], “inactive”; in assay [10], “inactive”; in assay [11], “inactive”; in assay [12], “inactive”; in [13], “inactive”. In addition, the call in [14] and in [15] was inactive. The AC50 in [4] was 11.8 µM (active); in [9] it was 50 µM (active).
